This note sets out measurements from PubChem BioAssay (NCATS).

In assay [1] the test system is CRL-7250. Description: Cytotoxic Profiling of Annotated Libraries Using Quantitative High-Throughput Screening (AID 1296008). Note: nearly all actives have a fitted effect of over 60% in size. Note: potency is the fitted concentration of half-maximal effect. The conditions noted are these: Five cell lines viability, CellTiter-Glo ATP luminescence, 48-72 h; max response: stronger effect = lower value. Summed up: (§1)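 Cells exposed to compounds for 48 or 72 hr at 37 degrees Celsius. Viability read as ATP-coupled luminescence with CellTiter-Glo after 10 min at room temperature.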
Background: Cellular ATP, detected with luciferase, serves as a proxy for viable cell number.

The next assay deals with HEK293. Described as above. Particulars: Five cell lines viability, CellTiter-Glo ATP luminescence, 48-72 h; max response: stronger effect = lower value. In outline: as §1
Assay [2] deals with HaCat. The assay is described as above. Particulars: Five cell lines viability, CellTiter-Glo ATP luminescence, 48-72 h; max response: stronger effect = lower value. Summed up: as §1
A further assay relates to KB-3-1. Described as above. The conditions noted are these: Five cell lines viability, CellTiter-Glo ATP luminescence, 48-72 h; max response: stronger effect = lower value. In outline: as §1
Assay [3] has as its system NIH3T3. Described as above. Particulars: Five cell lines viability, CellTiter-Glo ATP luminescence, 48-72 h; max response: stronger effect = lower value. In outline: as §1
The test system of assay [4] is HACAT. Description: qHTS assay to identify novel small-molecules to repurpose for Merkel cell carcinoma treatment (AID 1296009). Note: nearly all actives have a fitted effect of over 60% in size. Particulars: MCC and control cell lines, CellTiter-Glo viability, 72 h; at 44.8 µM (top of the series) unless noted. Summed up:
(§2)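 Dose-response viability screen; 72 hr exposure at 37 degree celsius; CellTiter-Glo added, 10 min room temperature, luminescence read; RLUs scaled between no-cell and DMSO wells.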

The subject of the next assay is HEK293T. The description is as above. The conditions noted are these: MCC and control cell lines, CellTiter-Glo viability, 72 h; at 44.8 µM (top of the series). In outline: as §2
The next assay deals with MCC-13. The assay is described as above. Particulars: MCC and control cell lines, CellTiter-Glo viability, 72 h; series mostly up to 46 µM. Summed up:
as §2

For another assay, the system named is MCC-26. The assay is described as above. Particulars: MCC and control cell lines, CellTiter-Glo viability, 72 h; series mostly up to 46 µM. In outline:
as §2

The next assay relates to MKL-1. The assay is described as above. Particulars: MCC and control cell lines, CellTiter-Glo viability, 72 h; series mostly up to 46 µM. Summed up: as §2
The subject of a further assay is MKL-2. The description is as above. The conditions noted are these: MCC and control cell lines, CellTiter-Glo viability, 72 h; series mostly up to 46 µM. Summed up:
as §2

Assay [5] concerns NIH3T3. Described as above. The conditions noted are these: MCC and control cell lines, CellTiter-Glo viability, 72 h; at 44.8 µM (top of the series) unless noted. In outline: as §2
Another assay relates to UISO. Described as above. The conditions noted are these: MCC and control cell lines, CellTiter-Glo viability, 72 h; series mostly up to 46 µM. Summed up:
as §2

The next assay deals with WaGa. The assay is described as above. Particulars: MCC and control cell lines, CellTiter-Glo viability, 72 h; series mostly up to 46 µM. In outline:
as §2

A further assay concerns C33A. Description: Primary qHTS to identify gynecologic anti-cancer compounds using libraries of approved drugs and bioactive compounds (AID 1345084). Note: nearly all actives have a fitted effect of over 55% in size. Note: potency is the fitted concentration of half-maximal effect. The conditions noted are these: Gynecologic cancer cell panel viability, ATPlite luminescence, 48 h; series mostly up to 57.5 µM. Summed up:
(§3)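 Luminescence from the ATPlite ATP-monitoring reagent indicates viable cell number; lower signal means cytotoxicity. Cells received compound 16 h after seeding and were exposed for 48 h across five concentrations.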
(In qHTS, concentration-response curves come from the screen itself.)

Another assay has as its system CAOV3. Described as above. Particulars: Gynecologic cancer cell panel viability, ATPlite luminescence, 48 h; series mostly up to 57.5 µM. In outline:
as §3

A further assay has as its system CASKI. The assay is described as above. Particulars: Gynecologic cancer cell panel viability, ATPlite luminescence, 48 h; series mostly up to 57.5 µM. Summed up: as §3
In another assay the test system is Es-2. The description is as above. The conditions noted are these: Gynecologic cancer cell panel viability, ATPlite luminescence, 48 h; series mostly up to 57.5 µM. Summed up: as §3
In the next assay the test system is HeLa. Described as above. Particulars: Gynecologic cancer cell panel viability, ATPlite luminescence, 48 h; series mostly up to 57.5 µM. Summed up:
as §3

The test system of assay [6] is CRL-7250. Description: qHTS assay to identify novel small-molecules to repurpose for Merkel cell carcinoma treatment (AID 1296009). Note: nearly all actives have a fitted effect of over 60% in size. The conditions noted are these: MCC and control cell lines, CellTiter-Glo viability, 72 h; at 44.8 µM (top of the series) unless noted. In outline: as §2

Values joined by “and” are separate entries in the source; they are usually repeats but may differ in a detail not shown here. Identical values can stand only once. Inconclusive results are not listed. Values without a mark were called inactive. Active and inactive are the calls of the source. Calls come from the whole dose curve; as a rule, active = well fitted curve in the direction sought with a large enough effect; inconclusive = small, poorly fitted or top-dose-only effect, or another doubt; inactive = no such curve, though single readings can be large; an effect the other way counts as inactive or inconclusive.
% is set by controls: 0 for no effect and ±100 for the full control effect.

`CCOP(=S)(OCC)O/N=C(\C#N)c1ccccc1`: the max response was -6.28% with CRL-7250 [1] and -0.0569% in the assay with KB-3-1. Besides, the compound was classed as inactive in the assay on HEK293, in the assay on HaCat [2], with NIH3T3 [3], with HACAT [4], in the assay with HEK293T and in the assay with NIH3T3 [5]. Besides, the Potency entry in the assay with MCC-13, in the assay with MCC-26, in the assay on MKL-1, with MKL-2, in the assay on UISO and in the assay with WaGa was “inactive” in each case. Moreover, the Potency result in the assay with C33A, with CAOV3, with CASKI, in the assay with Es-2 and in the assay on HeLa was “inactive” each time.
Turning to `C[C@]12CC[C@H]3[C@@H](CCC4=CC(=O)CC[C@@H]43)[C@@H]1CC[C@@H]2O`, the values for the max response with CRL-7250 [1], with HEK293 and with NIH3T3 [3] were -5%, 0.616% and -16.1%, respectively. For the same compound, the compound was classed as inactive in the assay with HaCat [2] and in the assay on HACAT [4]. For the same compound, the Potency was 11.6 µM (active) and 20.6 µM (active) with KB-3-1; 2240 nM (active) in the assay on HeLa. Also, the Potency entry in the assay with MCC-13, in the assay with MCC-26, in the assay on MKL-1, with MKL-2, in the assay on UISO and in the assay with WaGa was “inactive” in each case. The Potency entry with C33A, in the assay on CAOV3, with CASKI and in the assay with Es-2 was “inactive” each time.
Regarding `CN(C)C(=O)Oc1cc(OC(=O)N(C)C)cc(C(O)CNC(C)(C)C)c1` (stereo not drawn), the max response was -6.2% with CRL-7250 [1], -17.2% in the assay on HEK293, -2.49% in the assay on KB-3-1 and -1.01% in the assay with NIH3T3 [3]. For the same compound, the outcome in the assay on HaCat [2] and with HACAT [4] was inactive. Besides, the Potency result in the assay with MCC-13, with MCC-26, in the assay on MKL-1, in the assay with MKL-2, in the assay with UISO and in the assay on WaGa was “inactive” in each case. Further, the Potency entry in the assay on C33A, with CAOV3, in the assay with CASKI, in the assay with Es-2 and in the assay with HeLa was “inactive” each time.
As for `COC(=O)C1=CCCN(C)C1`, the max response was -3.77% in the assay with CRL-7250 [1]; 2.76% and 4.85% in the assay on HEK293; -4.46% in the assay on HaCat [2]; 6.89% and 12.1% in the assay with KB-3-1. The compound was classed as inactive in the assay on CRL-7250 [1], with HaCat [2], in the assay on NIH3T3 [3], in the assay with CRL-7250 [6], in the assay with HACAT [4] and with NIH3T3 [5]. Also, the Potency entry in the assay with MCC-13, in the assay on MCC-26, in the assay with MKL-1, in the assay on MKL-2, with UISO and in the assay with WaGa was “inactive” in each case. For the same compound, the Potency entry in the assay on C33A, in the assay with CAOV3, with CASKI, in the assay with Es-2 and with HeLa was “inactive” in each case.
With `CN(C)CCc1c[nH]c2cccc(O)c12`, the result in the assay on CRL-7250 [1] and in the assay with HaCat [2] was inactive. The max response was -13.6% in the assay on HEK293, -8.17% with KB-3-1 and 2.31% with NIH3T3 [3]. Besides, the outcome in the assay on HACAT [4] is “inactive [at 92 µM]”. Besides, the Potency entry with MCC-13, with MCC-26, with MKL-1, in the assay on MKL-2, in the assay with C33A and in the assay with CAOV3 was “inactive” each time. The Potency result in the assay with CASKI, in the assay with Es-2 and in the assay on HeLa was “inactive” each time.
For `NCc1cccnc1`, the max response in the assay on CRL-7250 [1] was -13.7%; with HEK293 it was -4.51%; with KB-3-1 it was -3.91%; in the assay with NIH3T3 [3], 3.43%. The outcome in the assay with HaCat [2] and in the assay with HACAT [4] was inactive. The Potency result in the assay on MCC-13, in the assay on MCC-26, in the assay on MKL-1, in the assay with MKL-2, in the assay with UISO and in the assay on WaGa was “inactive” each time. Further, the Potency entry in the assay with C33A, with CASKI, in the assay on Es-2 and in the assay on HeLa was “inactive” each time.
As to `O=C(O)Cc1ccccc1`, the max response in the assay with CRL-7250 [1] is -22.4%; in the assay on HEK293 it was -7.97%; in the assay with KB-3-1, -2.72%. For the same compound, the result in the assay with HaCat [2], in the assay on NIH3T3 [3], in the assay on HACAT [4] and with NIH3T3 [5] was inactive. Moreover, the Potency entry with MCC-13, in the assay on MCC-26, in the assay on MKL-1, in the assay on MKL-2, with UISO and in the assay with WaGa was “inactive” in each case. The Potency entry in the assay on C33A, in the assay with CASKI, in the assay with Es-2 and in the assay on HeLa was “inactive” throughout.
Take `CC1N=C(N)OC1c1ccccc1` (stereo not drawn): the max response in the assay with CRL-7250 [1] is -30.4%; with HEK293 it was -15.4%; in the assay with KB-3-1, -3.1%; in the assay with NIH3T3 [3] it was -2.85%. Further, in the assay on HaCat [2], the outcome was inactive. For the same compound, in the assay on HACAT [4], the outcome is “inactive [at 92 µM]”. Also, the Potency entry in the assay with MCC-13, with MCC-26, in the assay on MKL-1, in the assay with MKL-2, in the assay with UISO and with C33A was “inactive” in each case. Moreover, the Potency entry with CASKI, in the assay on Es-2 and in the assay on HeLa was “inactive” throughout.
With `C[N+]1(C)[C@@H]2CC[C@H]1CC(OC(=O)C(CO)c1ccccc1)C2` (stereo partly drawn), the call in the assay with CRL-7250 [1], with HEK293, in the assay on CRL-7250 [6] and with HEK293T was inactive. The max response with HaCat [2] is -1.21%; in the assay with KB-3-1, -14.7% and 4.2%; with NIH3T3 [3], -5.19%. Besides, the Potency result with MCC-13, with MCC-26, with MKL-1, with MKL-2, with UISO and in the assay on WaGa was “inactive” each time. The Potency entry in the assay with C33A, in the assay on CAOV3, in the assay on CASKI, in the assay with Es-2 and in the assay with HeLa was “inactive” in each case.
As to `ClC1=C(Cl)C2(Cl)C(CBr)CC1(Cl)C2(Cl)Cl` (stereo not drawn), the max response with CRL-7250 [1] is -0.0053%; with KB-3-1, -4.74%; in the assay with NIH3T3 [3] it was -4.41%. Besides, the compound was called inactive in the assay with HEK293, with HaCat [2], in the assay with HACAT [4] and in the assay on HEK293T. The Potency entry with MCC-13, in the assay with MCC-26, in the assay on MKL-1, in the assay on MKL-2, in the assay on UISO and in the assay with WaGa was “inactive” in each case. In addition, the Potency result in the assay on C33A, in the assay with CAOV3, in the assay on CASKI, in the assay with Es-2 and in the assay with HeLa was “inactive” in each case.
For `CN1C[C@@H](NS(=O)(=O)N(C)C)C[C@@H]2c3cccc4c3c(cn4C)C[C@H]21`, the call with CRL-7250 [1], with HaCat [2], with CRL-7250 [6] and with HACAT [4] was inactive. In addition, the values for the max response in the assay with HEK293, with KB-3-1 and in the assay on NIH3T3 [3] were -5.36%, -6.93% and -4.54%, respectively. Moreover, the Potency result with MCC-13, in the assay with MCC-26, in the assay with MKL-1, in the assay on MKL-2, in the assay on UISO and with WaGa was “inactive” throughout. Further, the Potency result in the assay on C33A, in the assay with CAOV3, with CASKI, in the assay on Es-2 and with HeLa was “inactive” in each case.
Consider `C=CCN1CC[C@]23CCCC[C@H]2[C@H]1Cc1ccc(O)cc13`, for which the max response is 1.58% in the assay on CRL-7250 [1], -6.38% with HEK293, 20.9% in the assay with KB-3-1 and -4.67% in the assay with NIH3T3 [3]. Moreover, the compound was classed as inactive in the assay on HaCat [2] and in the assay on HACAT [4]. The Potency result in the assay on MCC-13, in the assay on MCC-26, in the assay on MKL-1, with MKL-2, with UISO and in the assay on WaGa was “inactive” throughout. Besides, the Potency entry in the assay on C33A, with CAOV3, in the assay on CASKI, in the assay with Es-2 and in the assay with HeLa was “inactive” each time.
